# Legend:
# Experiment in all cases: protein binding microarray; high values mean tight binding
# Details in all cases: dsDNA, one strand shown
# [1] = target: RELARELA (p65 homodimer) (Homo sapiens, UniProt Q04206 1-307)
# [2] = target: p50p50 homodimer (Homo sapiens, UniProt P19838 7-356)
# [3] = target: T1, p52p52 homodimer (Homo sapiens, UniProt Q00653 4-332)
# T1 sequence: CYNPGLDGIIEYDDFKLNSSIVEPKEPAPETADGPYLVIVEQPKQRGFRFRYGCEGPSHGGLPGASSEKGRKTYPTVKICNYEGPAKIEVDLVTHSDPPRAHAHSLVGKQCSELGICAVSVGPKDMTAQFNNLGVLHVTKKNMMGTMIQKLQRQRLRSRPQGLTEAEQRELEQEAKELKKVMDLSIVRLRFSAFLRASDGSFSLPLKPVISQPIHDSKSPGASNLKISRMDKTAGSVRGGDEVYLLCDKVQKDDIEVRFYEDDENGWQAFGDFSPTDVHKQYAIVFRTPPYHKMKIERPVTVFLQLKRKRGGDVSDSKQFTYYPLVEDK
# [4] = target: RELA (p65) subunit of heterodimer;p50 subunit (Homo sapiens;Homo sapiens, UniProt Q04206;P19838 1-307;7-356)
# Chain of RELA (p65) subunit of heterodimer;p50 subunit (Q04206 1-307, chain 1 of 2): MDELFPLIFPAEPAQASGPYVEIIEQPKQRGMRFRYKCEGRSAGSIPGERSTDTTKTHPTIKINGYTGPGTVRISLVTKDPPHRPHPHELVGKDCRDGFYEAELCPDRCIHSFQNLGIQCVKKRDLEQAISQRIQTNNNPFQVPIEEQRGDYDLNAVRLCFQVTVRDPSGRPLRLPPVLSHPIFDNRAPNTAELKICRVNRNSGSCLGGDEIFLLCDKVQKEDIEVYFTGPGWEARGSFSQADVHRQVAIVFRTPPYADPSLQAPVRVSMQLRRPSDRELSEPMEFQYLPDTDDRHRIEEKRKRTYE
# Chain of RELA (p65) subunit of heterodimer;p50 subunit (P19838 7-356, chain 2 of 2): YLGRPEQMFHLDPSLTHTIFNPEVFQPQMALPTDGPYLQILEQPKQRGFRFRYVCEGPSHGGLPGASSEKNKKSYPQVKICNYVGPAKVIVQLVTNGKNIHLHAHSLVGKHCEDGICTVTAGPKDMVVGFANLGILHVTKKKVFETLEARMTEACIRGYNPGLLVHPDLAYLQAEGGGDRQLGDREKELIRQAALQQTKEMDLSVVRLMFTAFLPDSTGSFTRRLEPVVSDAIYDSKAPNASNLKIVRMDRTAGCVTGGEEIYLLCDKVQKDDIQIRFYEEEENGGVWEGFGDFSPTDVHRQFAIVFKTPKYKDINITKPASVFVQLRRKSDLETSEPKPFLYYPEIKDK
# [5] = target: RELA (p65) subunit of heterodimer;p52 subunit (Homo sapiens;Homo sapiens, UniProt Q04206;Q00653 1-307;4-332)
# [6] = target: RELB subunit;p50 subunit (Homo sapiens;Homo sapiens, UniProt Q01201;P19838 120-401;7-356)
# [7] = target: T2, RELB subunit;p52 subunit (Homo sapiens;Homo sapiens, UniProt Q01201;Q00653 120-401;4-332)
# T2 sequence 1: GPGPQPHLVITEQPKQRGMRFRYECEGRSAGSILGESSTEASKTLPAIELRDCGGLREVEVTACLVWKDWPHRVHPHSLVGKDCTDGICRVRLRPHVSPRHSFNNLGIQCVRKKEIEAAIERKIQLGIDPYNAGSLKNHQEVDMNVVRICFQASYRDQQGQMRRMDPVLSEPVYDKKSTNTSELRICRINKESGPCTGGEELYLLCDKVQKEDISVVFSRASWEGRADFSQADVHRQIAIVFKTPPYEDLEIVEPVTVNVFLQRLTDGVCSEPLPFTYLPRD
# T2 sequence 2: T1 sequence
# [8] = target: C-Rel subunit;p50 subunit (Homo sapiens;Homo sapiens, UniProt Q04864;P19838 1-285;7-356)
# [9] = target: T3, C-Rel subunit;p52 subunit (Homo sapiens;Homo sapiens, UniProt Q04864;Q00653 1-285;4-332)
# T3 sequence 1: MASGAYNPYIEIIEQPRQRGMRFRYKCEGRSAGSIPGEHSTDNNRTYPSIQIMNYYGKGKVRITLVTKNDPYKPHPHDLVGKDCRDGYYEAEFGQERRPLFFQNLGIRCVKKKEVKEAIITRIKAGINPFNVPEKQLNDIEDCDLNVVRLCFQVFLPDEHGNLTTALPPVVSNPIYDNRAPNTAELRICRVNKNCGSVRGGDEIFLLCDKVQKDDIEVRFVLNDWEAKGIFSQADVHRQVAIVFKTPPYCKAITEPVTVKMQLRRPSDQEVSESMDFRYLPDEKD
# T3 sequence 2: T1 sequence
# Chain of RELARELA (p65 homodimer) (Q04206 1-307): as the sequence (Q04206 1-307, chain 1 of 2) above
# Chain of p50p50 homodimer (P19838 7-356): as the sequence (P19838 7-356, chain 2 of 2) above
Sequence,binding signal [1],binding signal [2],binding signal [3],binding signal [4],binding signal [5],binding signal [6],binding signal [7],binding signal [8],binding signal [9]
GGATACTTCCT,0.213 z-score,-1.36 z-score,-0.625 z-score,-0.647 z-score,-0.831 z-score,-1.14 z-score,-0.942 z-score,-1.04 z-score,-0.591 z-score
AAATAAACCCT,-0.478 z-score,0.0209 z-score,0.172 z-score,-0.112 z-score,0.045 z-score,-0.326 z-score,-0.0813 z-score,-0.324 z-score,-0.00628 z-score
CAGTAAATCCT,-0.441 z-score,-1.23 z-score,-0.605 z-score,-0.903 z-score,-0.822 z-score,-0.822 z-score,-0.598 z-score,-1.01 z-score,-0.81 z-score
CGAATACCCCT,0.147 z-score,1.13 z-score,0.86 z-score,1.17 z-score,1.12 z-score,1.03 z-score,1.63 z-score,0.876 z-score,0.881 z-score
GAAGACACCCC,-0.516 z-score,-0.135 z-score,-0.303 z-score,-0.324 z-score,-0.316 z-score,-0.183 z-score,0.105 z-score,-0.163 z-score,-0.242 z-score
CAAATTCCCCC,2.31 z-score,1.64 z-score,2.63 z-score,2.41 z-score,2.32 z-score,2.69 z-score,2.35 z-score,1.89 z-score,2.65 z-score
CAAAAGACCCT,-0.503 z-score,0.305 z-score,-0.0206 z-score,0 z-score,0.196 z-score,-0.111 z-score,-0.0281 z-score,-0.615 z-score,0.0358 z-score
CAGGGATCCCC,0.967 z-score,0.94 z-score,0.898 z-score,1.56 z-score,1.23 z-score,1.11 z-score,1.1 z-score,1.1 z-score,1.31 z-score
CGATGTGTCCC,0.341 z-score,-0.155 z-score,0.228 z-score,0.0812 z-score,0.0701 z-score,-0.0289 z-score,0.0454 z-score,0.132 z-score,0.074 z-score
GGAGGAGTCCC,0.299 z-score,0.853 z-score,0.586 z-score,0.889 z-score,0.831 z-score,0.725 z-score,0.409 z-score,0.717 z-score,0.541 z-score
AAGGATACCCC,0.0433 z-score,0.446 z-score,0.189 z-score,0.436 z-score,0.502 z-score,0.457 z-score,0.95 z-score,0.507 z-score,0.247 z-score
AAGTGTTCCCC,0.872 z-score,0.916 z-score,0.928 z-score,1.24 z-score,0.915 z-score,1.13 z-score,1.14 z-score,1.33 z-score,0.844 z-score
GGATATCTCCC,0.156 z-score,0.192 z-score,0.0332 z-score,0.149 z-score,0.0232 z-score,0.028 z-score,-0.143 z-score,-0.122 z-score,-0.036 z-score
CGGAATTTCCT,3.7 z-score,-0.012 z-score,-0.109 z-score,1.2 z-score,0.553 z-score,-0.413 z-score,-0.0415 z-score,0.843 z-score,0.719 z-score
GAGTATTTCCC,2.24 z-score,0.925 z-score,1.05 z-score,1.27 z-score,1.1 z-score,0.527 z-score,0.505 z-score,1.24 z-score,1.14 z-score

# Reference: article PMC3218832
